Measurements taken from paper PMC9574860, “Chemical Toolkit for PARK7: Potent, Selective, and High-Throughput” (Journal of Medicinal Chemistry, 2022).
In all, about 7,900 compounds went through this assay and about 400 (5.1%) showed an effect of 50% or more. Shown is part of a subset that was picked to be rich in strong results.

Biological target: Parkinson's disease protein 7 (PARK7/DJ1) (human, UniProt Q99497)
Test: primary screen, percent inhibition; read as competition with a fluorescent probe by fluorescence polarization; higher = more effect of the substance
Settings: 100 µM
Procedure, shortened: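 Fluorescence-polarization probe displacement (JYQ-107, 20 nM final, 2 h) after 2 h preincubation of PARK7 (0.2 μM final) with each fragment at 100 μM final. Read-out ex/em 480/520 nm; remaining activity derived from FP signal loss relative to reference controls.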

Parkinson's disease protein 7 (PARK7/DJ1), sequence (Q99497 whole entry, looked up): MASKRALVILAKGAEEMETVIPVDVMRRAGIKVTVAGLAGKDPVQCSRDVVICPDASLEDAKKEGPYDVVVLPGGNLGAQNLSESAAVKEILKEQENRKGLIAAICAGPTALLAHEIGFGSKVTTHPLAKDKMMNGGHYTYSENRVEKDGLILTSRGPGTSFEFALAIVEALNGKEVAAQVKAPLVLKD

SMILES | Inhibition % [%]
C=CC(=O)NC1(C2CC2)CCOCC1 | 7.04
O=C(CCl)NCC1CCCO1 (centres unmarked) | 5.15
Cc1cc(C(=O)Cn2cnc(C#N)n2)c(C)n1C1CC1 | 17.1
O=C1OCCC1Sc1nnc(-c2cccs2)o1 (centres unmarked) | 21.8
N#Cc1cc(C(=O)Nc2ccccc2)c(N)nc1S | 1.51
O=C(CN1CCSC1=O)Nc1ccc2[nH]ncc2c1 | 60.9
ClCCCc1nc2ccccc2o1 | 16.4
CC1c2cccn2CCN1C(=O)n1ccnc1 (centres unmarked) | 22
O=C(CCl)Nc1cc(C(=O)O)cc(C(=O)O)c1 | 1.39
C=CC(=O)N1CCOCC2(CC2)C1 | 33.9
N#Cc1ccc2c(n1)CCCC2 | 7.43
C=CC(=O)N1CCCCC1c1noc(C)n1 (centres unmarked) | 3.88
C=CC(=O)NC(CO)C1CCCO1 (centres unmarked) | 6.87
O=C(CCl)N1CCCC1=O | 79.2
CC(=O)NCc1ccc(S(=O)(=O)NC(=O)CCl)cc1 | 3.06
O=C(CCl)N1CCN(c2ccccc2[N+](=O)[O-])CC1 | 80.7
N#CC(=Cc1ccc(CSC(F)F)o1)C(N)=O | 16.4
CCC(NC(=O)CCl)c1ccc(Br)cc1 (centres unmarked) | 5.16
N#CC=C1NC(=O)c2ccccc2S1 | 28.7
Cc1ccnc(NS(=O)(=O)c2ccc(S(=O)(=O)F)cc2)c1 | 16.1
N#Cc1ccc(NC(=O)CCCl)cc1 | 9.81
CC1CCCN(C(=O)C=Cc2cnc3ccccc3n2)C1 (centres unmarked) | 9.42
O=C(CCCl)Nc1ccccc1F | 6.72
CCC(CSC)Nc1ccc(C#N)nc1 (centres unmarked) | 11.4
Cc1cc(C(=O)Cn2cnc(C#N)n2)c(C)[nH]1 | 7.96

SMILES | Inhibition % [%]
C=CC(=O)Nc1ccccn1 | 3.17
O=C(O)C1COCCN1C(=O)C=Cc1ccc(Cl)s1 (centres unmarked) | 13.1
C=CC(=O)N1C[C@H](CC)CC[C@H]1C (racemic) | 10.5
O=C(CCl)NC(=O)c1cccs1 | 23.4
O=c1onc(-c2ncccn2)n1Cc1ccc(Cl)s1 | 2.32
O=C(CCl)N(Cc1ccccc1)c1ccccc1 | 10.7
O=C(CCl)Nc1ccc(N2CCCC2=O)cc1 | 9.28
CC(C)c1ccc(NC(=O)Cn2cnc(C#N)n2)cc1 | 22.6
O=C(O)Cc1ccc(NC(=O)CCl)cc1 | 43.8
N#Cc1nc2cc(N)ccc2s1 | 55.6
C=CC(=O)N1CCCN(Cc2nccn2C)CC1 | 10.6
O=C(CN1CCSC1=O)Nc1ccc(Cl)c(Cl)c1 | 0.617
C=CC(=O)N1CCCC(n2ccnn2)CC1 (centres unmarked) | 11.9
Cc1nc(SC2CC(C)OC2=O)nc(C)c1C (centres unmarked) | 3.23
COC(=O)c1ccccc1CS(=O)(=O)F | 7.86
C=CC(=O)NCc1nnc(C2CC2)o1 | 6.84
CCNS(=O)(=O)c1ccc(B2OC(C)(C)C(C)(C)O2)c(C)c1 | 5.32
COc1cc(OC(F)F)ccc1B1OC(C)(C)C(C)(C)O1 | -1.65
CNC(=O)c1cc(C(=O)CCl)cn1C | 5.61
C=CC(=O)NC1C(C)C(OC)C12CCC2 (centres unmarked) | 50
COc1nscc1B1OC(C)(C)C(C)(C)O1 | 20.8
COc1ccc(C)cc1S(=O)(=O)Oc1ccccn1 | 17
O=C(CCl)N1CCC(C(=O)N2CCCCC2)CC1 | 18.3
Cc1nc(C2CC2)nc(S)c1C#N | 2.7
O=C(CCl)NCc1ccc(C(=O)N2CCOCC2)cc1 | 19.5

SMILES | Inhibition % [%]
CCc1cc(S(=O)(=O)n2ccnc2)ccc1OC | 7.72
O=c1c2ccccc2ncn1CCS(=O)(=O)F | 14.1
Cc1ccc(F)c(N(C#N)Cc2nnc(C)o2)c1 | 69
CC1(C)OB(C2CNC2)OC1(C)C.O=C(O)C(F)(F)F | 11.6
O=C1OCCC1N1CCOC(c2nccs2)C1 (centres unmarked) | 13.9
O=S(=O)(F)c1cccc(S(=O)(=O)Nc2cccnc2O)c1 | 99.4
O=C(CCl)Nc1ccc(N2CCCC2)cc1 | 7.34
O=C(O)c1ccoc1CS | 64.1
O=C(CCl)NCCc1ccc(F)cc1 | 26.6
Clc1ccccc1COCC1CO1 (centres unmarked) | 9.97
COC(=O)c1cccc(S(=O)(=O)F)n1 | 7.02
O=C(CCl)Nc1nc(-c2cccs2)cs1 | 11.6
CCOc1ccc(S(=O)(=O)n2nc(C)cc2C)cc1C | 7.03
O=C(CCl)NC1CCCCNC1=O (centres unmarked) | 13.7
CCOc1cc(C)c(Cl)cc1S(=O)(=O)n1cnc(C)c1 | 5.28
O=C(CCl)Nc1ccc(N=Nc2ccccc2)cc1 | 5.15
CN(C)CCOc1ccccc1B1OC(C)(C)C(C)(C)O1 | 6.97
Cc1csc(NC(=O)CCN2C(=O)CCC2=O)n1 | 5.08
CC(C)N(C)C(=O)CCc1ccc(S(=O)(=O)F)cc1 | 4.68
COc1ccc(C(=O)CCl)cc1F | 91.7
CN(C)C(=O)c1ccc(NC(=O)CCl)cc1 | 44.1
N#Cc1n[nH]c2ccccc12 | 5.12
C=CC(=O)Nc1ccc2c(c1)OCCCO2 | 3.17
N#Cc1cc(C(=O)O)ccn1 | 4.99
O=C(CCl)Nc1ccc(S(=O)(=O)N2CCOCC2)cc1 | 87.4

SMILES | Inhibition % [%]
NC(=O)c1ccccc1NC(=O)CCl | 0.06
Cc1nccn1CC1CCCN1c1ccc(C#N)nc1 (centres unmarked) | 0.293
O=C(O)c1ccc(CS)cc1 | 17.3
N#Cc1ncn(-c2ncc(C(F)(F)F)cc2Cl)n1 | 6.83
COc1ccccc1CN(C)C(=O)CCl | 98.6
Cc1ccccc1CCNC(=O)n1ccnc1 | 101
Cc1ccc(B2OC(C)(C)C(C)(C)O2)cc1[N+](=O)[O-] | 3.85
CC(=O)NCc1ccc(C(=O)CCl)s1 | 91.1
Cc1cc(C=C(C#N)C(=O)NCC2CCCO2)ccc1F (centres unmarked) | 2.68
Cc1cc(B2OC(C)(C)C(C)(C)O2)sn1 | 0.986
ClCCc1cscn1 | 5.31
CN(CC1COc2ccccc2O1)C(=O)CCl (centres unmarked) | 96.7
O=S1(=O)CCCC(CCl)C1 (centres unmarked) | -4.37
O=c1[nH]c(-c2ccccc2)no1 | 34.7
Cc1sc(NC(=O)CCl)c(C)c1C | 56.3
O=C(CCl)Nc1ccccc1C(F)(F)F | 11.7
COCCCS(=O)(=O)N1CCC(Cl)CC1 | 7.37
O=C(CCl)c1ccccn1 | 102
CC1(C)OB(c2ccc3ccc(N)cc3c2)OC1(C)C | 86.8
CCCn1c(C)cc(C(=O)Cn2cnc(C#N)n2)c1C | 6.57
O=C(CCl)NC1CCCC1 | 15.6
Cc1cc(B2OC(C)(C)C(C)(C)O2)on1 | 27.5
C=CC(=O)NC1C2CCOC2C12CCC2 (centres unmarked) | 8.04
CC1(C)OB(c2cncc(NS(=O)(=O)c3ccccc3)c2)OC1(C)C | 8.59
O=C(CCl)N1CCOC(c2ccc(F)cc2)C1 (centres unmarked) | 95.3

SMILES | Inhibition % [%]
COC(=O)c1ccc(C)c(NC(=O)CCl)c1 | 3.25
Cl.NCCN1C(=O)CSC1=O | 75.6
COc1cc(CO)ccc1B1OC(C)(C)C(C)(C)O1 | 4.39
CC1(NC(=O)CCl)CCS(=O)(=O)C1 (centres unmarked) | 2.17
COc1cc(S(=O)(=O)F)c(Cl)cc1C(=O)O | 97.8
Cc1cnc(S(=O)(=O)F)nc1 | 33.7
CCc1ccc(CNC(=O)CCl)s1 | 4.03
CN(Cc1cc(Cl)cc(Cl)c1)C(=O)CCl | 32.4
C=CCOc1ccc(Cl)c(C#N)n1 | 4.33
O=C(Cc1ccc2c(c1)COC2)Nc1cccc(S(=O)(=O)F)c1 | 97.6
N#Cc1ccc(NCC2CCN(CC(F)(F)F)C2)cn1 (centres unmarked) | 5.73
N#Cc1nc(N2CCCC(N3CCNC3=O)C2)ccc1Cl (centres unmarked) | 1.45
O=S(=O)(F)c1ccc(S(=O)(=O)F)cc1 | 7.58
N#Cc1nc(N2CCOCC2)ccc1Cl | 8.71
CC(C)C1(c2ccccc2)CO1 (centres unmarked) | 4.43
Cc1nc(C(C)(C)C)nc(S)c1C(=O)O | 1.97
O=C(CCl)Nc1ccc(Cl)c(C(F)(F)F)c1 | 26.2
O=C(CCl)N1CCC(C(=O)N2CCCCCC2)CC1 | 15.1
O=C(CCl)c1sccc1Cl | 94.4
O=C1NC(=O)C(CS)N1 (centres unmarked) | 84.8
C=CC(=O)N1CCCN(CC2CCCO2)CC1 (centres unmarked) | 13.1
CC1(C)C(=O)Nc2ccc(C(=O)CCl)cc21 | 32.9
C=CC(=O)NC1CCN(C2CCOC2)CC1 (centres unmarked) | 22
C=CC(=O)N1CC(OC)Cc2ccccc21 (centres unmarked) | 13.5
Cc1nn(C)c(C)c1C1CCCN1C1CCOC1=O (centres unmarked) | 4.25
